Experimental data published in the supplement of paper PMC11732987, “Enantioselective OTUD7B fragment discovery through chemoproteomics screening and high-throughput optimisation” (Communications Chemistry, 2025).

Experiments:
Test in all cases: log2 ratio of Biotin-Ahx-Ub-VS probe labelling (fragment/DMSO); higher = less target engagement (more negative = stronger competition), active = hit call of the paper (q ≤ 0.05, log2 ratio ≤ -1)
Settings in all cases: compound concentration: 200 uM; treatment time: 3 h
USP42 = target: T1, USP42 (UniProt Q9H9J4)
T1 sequence (whole entry): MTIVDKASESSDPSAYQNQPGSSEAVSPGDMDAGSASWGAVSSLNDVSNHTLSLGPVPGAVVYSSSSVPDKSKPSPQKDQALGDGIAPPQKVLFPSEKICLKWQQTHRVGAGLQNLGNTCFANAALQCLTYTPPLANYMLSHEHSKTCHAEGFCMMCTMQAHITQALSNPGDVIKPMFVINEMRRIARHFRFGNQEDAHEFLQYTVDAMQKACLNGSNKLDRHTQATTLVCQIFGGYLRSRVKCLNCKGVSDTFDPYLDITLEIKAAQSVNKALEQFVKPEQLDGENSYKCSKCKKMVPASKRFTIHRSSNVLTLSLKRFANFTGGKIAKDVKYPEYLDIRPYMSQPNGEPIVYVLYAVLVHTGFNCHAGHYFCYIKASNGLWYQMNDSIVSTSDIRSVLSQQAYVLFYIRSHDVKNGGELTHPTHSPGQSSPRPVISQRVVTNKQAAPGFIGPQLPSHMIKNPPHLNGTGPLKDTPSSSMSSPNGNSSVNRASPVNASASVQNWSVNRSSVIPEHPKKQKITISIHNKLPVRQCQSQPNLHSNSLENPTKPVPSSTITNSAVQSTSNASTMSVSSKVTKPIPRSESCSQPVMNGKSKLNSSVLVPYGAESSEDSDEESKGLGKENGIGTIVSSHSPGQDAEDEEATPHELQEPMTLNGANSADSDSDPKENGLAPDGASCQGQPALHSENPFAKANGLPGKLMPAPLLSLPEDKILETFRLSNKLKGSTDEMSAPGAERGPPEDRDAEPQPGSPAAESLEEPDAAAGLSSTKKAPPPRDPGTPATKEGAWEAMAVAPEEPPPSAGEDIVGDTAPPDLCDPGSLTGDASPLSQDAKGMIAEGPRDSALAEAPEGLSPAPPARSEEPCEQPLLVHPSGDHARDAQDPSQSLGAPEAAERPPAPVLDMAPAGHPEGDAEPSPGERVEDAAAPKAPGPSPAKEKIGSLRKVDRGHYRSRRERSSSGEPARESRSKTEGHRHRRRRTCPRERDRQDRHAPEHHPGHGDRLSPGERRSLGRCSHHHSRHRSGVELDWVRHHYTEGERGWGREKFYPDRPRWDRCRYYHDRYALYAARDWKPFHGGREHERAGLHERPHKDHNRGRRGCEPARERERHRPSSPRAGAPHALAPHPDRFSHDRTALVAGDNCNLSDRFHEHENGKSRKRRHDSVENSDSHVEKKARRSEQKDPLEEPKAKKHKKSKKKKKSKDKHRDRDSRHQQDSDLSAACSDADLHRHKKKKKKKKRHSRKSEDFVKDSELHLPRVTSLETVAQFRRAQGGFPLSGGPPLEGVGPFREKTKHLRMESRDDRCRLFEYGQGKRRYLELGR
Procedure, shortened: (§1)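 Triplicate samples of HEK293T lysate, 495 µg each, received fragment at 200 µM or vehicle for 3 h, followed by Biotin-Ahx-Ub-VS (0.5 µM final) for 1 h. After NeutrAvidin enrichment of labelled DUBs and LysC/trypsin digestion, peptides were run by diaPASEF LC-MS/MS. The values are average log2 fragment/vehicle ratios from global-median-normalised Spectronaut label-free quantities, tested by unpaired t-test on proteins having ≥2 unique peptides.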

USP46 = USP46 (UniProt P62068)
Procedure, shortened: as §1

USP47 = target: T2, USP47 (UniProt Q96K76)
T2 sequence (whole entry): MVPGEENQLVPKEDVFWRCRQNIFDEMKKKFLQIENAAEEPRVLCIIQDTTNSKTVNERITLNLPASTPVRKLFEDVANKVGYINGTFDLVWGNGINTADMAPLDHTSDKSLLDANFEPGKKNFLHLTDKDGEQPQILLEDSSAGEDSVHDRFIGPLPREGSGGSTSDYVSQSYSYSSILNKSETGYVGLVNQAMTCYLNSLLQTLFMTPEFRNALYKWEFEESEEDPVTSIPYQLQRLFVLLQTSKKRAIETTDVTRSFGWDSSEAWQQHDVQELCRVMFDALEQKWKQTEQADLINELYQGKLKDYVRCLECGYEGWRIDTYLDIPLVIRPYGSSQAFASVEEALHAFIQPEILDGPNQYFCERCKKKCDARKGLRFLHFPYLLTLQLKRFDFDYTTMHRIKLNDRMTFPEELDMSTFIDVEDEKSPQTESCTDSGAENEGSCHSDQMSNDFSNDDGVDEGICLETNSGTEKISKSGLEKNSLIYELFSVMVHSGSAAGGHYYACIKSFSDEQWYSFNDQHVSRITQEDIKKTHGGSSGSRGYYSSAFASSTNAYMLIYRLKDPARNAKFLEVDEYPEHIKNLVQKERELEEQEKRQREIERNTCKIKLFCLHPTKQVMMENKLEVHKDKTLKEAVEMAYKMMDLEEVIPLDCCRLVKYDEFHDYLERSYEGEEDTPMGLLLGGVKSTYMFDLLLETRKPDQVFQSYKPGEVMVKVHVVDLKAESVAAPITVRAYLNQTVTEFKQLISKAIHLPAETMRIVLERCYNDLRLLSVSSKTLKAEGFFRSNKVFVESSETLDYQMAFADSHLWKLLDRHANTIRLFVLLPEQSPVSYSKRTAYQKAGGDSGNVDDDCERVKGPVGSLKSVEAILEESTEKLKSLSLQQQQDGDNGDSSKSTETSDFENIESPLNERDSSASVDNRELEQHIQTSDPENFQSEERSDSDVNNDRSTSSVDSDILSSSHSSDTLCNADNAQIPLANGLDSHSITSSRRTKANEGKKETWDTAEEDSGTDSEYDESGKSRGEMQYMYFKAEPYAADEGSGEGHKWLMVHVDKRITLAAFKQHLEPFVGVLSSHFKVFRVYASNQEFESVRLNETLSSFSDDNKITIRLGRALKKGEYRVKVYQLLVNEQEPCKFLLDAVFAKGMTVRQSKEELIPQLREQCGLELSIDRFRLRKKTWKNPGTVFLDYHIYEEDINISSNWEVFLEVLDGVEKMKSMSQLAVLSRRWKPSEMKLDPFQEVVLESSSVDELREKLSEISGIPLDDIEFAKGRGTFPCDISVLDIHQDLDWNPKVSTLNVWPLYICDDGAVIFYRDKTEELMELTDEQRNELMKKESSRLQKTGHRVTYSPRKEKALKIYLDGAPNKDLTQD
Procedure, shortened: as §1

USP48 = target: T3, USP48 (UniProt Q86UV5)
T3 sequence (whole entry): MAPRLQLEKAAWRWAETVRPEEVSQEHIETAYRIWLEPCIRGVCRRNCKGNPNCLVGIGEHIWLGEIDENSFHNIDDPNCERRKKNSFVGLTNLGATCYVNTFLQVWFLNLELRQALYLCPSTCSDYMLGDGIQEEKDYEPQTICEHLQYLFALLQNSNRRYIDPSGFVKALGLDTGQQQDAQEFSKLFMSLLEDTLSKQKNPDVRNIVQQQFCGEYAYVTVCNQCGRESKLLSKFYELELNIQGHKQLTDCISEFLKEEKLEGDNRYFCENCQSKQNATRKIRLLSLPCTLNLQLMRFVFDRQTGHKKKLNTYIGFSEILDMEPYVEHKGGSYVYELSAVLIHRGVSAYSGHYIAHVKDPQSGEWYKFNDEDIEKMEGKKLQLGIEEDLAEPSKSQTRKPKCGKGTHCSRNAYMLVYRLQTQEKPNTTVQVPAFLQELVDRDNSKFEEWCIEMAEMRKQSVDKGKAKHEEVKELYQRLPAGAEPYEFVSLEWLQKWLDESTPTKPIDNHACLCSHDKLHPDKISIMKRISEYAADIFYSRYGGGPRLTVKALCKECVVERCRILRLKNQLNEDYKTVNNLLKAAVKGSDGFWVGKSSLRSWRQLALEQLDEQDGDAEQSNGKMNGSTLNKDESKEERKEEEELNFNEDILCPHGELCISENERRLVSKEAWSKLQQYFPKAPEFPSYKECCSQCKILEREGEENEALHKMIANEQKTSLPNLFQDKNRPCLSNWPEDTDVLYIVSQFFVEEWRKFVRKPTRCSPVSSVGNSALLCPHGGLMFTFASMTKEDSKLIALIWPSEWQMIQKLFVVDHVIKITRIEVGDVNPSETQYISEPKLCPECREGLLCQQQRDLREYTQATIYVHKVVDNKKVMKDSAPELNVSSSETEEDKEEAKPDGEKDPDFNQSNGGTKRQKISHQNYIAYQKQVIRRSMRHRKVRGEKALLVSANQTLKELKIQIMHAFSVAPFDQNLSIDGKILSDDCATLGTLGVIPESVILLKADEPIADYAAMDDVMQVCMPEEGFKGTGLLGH
Procedure, shortened: as §1

USP5 = target: T4, USP5 (UniProt P45974)
T4 sequence (whole entry): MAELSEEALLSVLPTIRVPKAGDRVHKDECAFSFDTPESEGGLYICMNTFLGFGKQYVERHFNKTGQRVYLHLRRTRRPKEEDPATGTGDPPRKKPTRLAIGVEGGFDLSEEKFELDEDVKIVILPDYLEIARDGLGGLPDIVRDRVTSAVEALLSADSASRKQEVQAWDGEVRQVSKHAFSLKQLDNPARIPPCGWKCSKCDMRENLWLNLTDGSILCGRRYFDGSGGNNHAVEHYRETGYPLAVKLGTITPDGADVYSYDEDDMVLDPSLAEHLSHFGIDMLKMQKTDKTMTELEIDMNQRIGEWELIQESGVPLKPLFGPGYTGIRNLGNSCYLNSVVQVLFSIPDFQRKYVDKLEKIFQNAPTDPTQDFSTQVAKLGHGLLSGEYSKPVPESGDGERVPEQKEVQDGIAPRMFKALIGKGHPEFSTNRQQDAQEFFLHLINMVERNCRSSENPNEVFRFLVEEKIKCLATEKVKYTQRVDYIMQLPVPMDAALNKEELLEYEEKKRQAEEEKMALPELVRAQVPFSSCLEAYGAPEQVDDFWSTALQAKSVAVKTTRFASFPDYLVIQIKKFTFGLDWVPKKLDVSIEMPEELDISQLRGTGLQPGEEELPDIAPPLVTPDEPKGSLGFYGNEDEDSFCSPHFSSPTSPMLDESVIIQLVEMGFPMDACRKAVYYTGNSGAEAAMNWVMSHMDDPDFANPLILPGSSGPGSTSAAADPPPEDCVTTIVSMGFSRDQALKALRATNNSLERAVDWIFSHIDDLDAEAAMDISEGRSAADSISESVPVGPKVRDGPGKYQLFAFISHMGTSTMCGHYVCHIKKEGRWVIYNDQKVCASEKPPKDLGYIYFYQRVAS
Procedure, shortened: as §1

USP54 = USP54 (UniProt Q70EL1)
Procedure, shortened: as §1

USP7 = USP7 (UniProt Q93009)
Procedure, shortened: as §1

USP8 = target: T5, USP8 (UniProt P40818)
T5 sequence (whole entry): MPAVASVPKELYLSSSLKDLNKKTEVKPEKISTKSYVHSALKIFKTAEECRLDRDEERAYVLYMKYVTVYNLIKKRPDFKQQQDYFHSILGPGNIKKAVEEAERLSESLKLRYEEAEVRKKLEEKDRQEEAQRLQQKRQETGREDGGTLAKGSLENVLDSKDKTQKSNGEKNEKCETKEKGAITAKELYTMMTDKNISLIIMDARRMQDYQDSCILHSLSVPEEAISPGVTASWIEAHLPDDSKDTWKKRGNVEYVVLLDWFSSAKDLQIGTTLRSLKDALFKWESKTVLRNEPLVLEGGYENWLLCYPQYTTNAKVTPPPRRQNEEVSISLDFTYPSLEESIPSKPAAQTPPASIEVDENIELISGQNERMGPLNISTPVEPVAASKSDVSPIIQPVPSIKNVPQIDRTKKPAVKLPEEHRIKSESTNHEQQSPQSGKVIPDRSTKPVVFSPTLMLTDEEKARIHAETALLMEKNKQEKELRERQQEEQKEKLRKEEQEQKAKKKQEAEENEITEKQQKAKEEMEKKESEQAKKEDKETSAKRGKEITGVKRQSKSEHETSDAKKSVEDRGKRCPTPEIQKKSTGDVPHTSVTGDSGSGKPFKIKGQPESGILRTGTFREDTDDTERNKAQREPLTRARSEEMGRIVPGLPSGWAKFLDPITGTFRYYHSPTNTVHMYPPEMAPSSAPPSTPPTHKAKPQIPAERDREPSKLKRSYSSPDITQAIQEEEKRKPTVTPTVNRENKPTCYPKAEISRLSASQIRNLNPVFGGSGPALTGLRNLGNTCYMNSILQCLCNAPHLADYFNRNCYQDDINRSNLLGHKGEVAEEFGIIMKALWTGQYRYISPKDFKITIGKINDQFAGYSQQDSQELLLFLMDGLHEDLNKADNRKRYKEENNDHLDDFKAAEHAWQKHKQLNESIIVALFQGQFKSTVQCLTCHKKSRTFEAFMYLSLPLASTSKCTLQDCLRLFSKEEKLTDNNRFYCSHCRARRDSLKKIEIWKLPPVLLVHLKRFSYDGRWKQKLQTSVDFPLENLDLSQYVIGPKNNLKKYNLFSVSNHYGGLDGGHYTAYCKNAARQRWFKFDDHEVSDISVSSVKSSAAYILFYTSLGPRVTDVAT
Procedure, shortened: as §1

USP9X = USP9X (UniProt Q93008)
Procedure, shortened: as §1

UniProt O00487 = target: UniProt O00487
Procedure, shortened: as §1

Measured: log2 ratio of Biotin-Ahx-Ub-VS probe labelling

Sequence of USP54 (Q70EL1 whole entry): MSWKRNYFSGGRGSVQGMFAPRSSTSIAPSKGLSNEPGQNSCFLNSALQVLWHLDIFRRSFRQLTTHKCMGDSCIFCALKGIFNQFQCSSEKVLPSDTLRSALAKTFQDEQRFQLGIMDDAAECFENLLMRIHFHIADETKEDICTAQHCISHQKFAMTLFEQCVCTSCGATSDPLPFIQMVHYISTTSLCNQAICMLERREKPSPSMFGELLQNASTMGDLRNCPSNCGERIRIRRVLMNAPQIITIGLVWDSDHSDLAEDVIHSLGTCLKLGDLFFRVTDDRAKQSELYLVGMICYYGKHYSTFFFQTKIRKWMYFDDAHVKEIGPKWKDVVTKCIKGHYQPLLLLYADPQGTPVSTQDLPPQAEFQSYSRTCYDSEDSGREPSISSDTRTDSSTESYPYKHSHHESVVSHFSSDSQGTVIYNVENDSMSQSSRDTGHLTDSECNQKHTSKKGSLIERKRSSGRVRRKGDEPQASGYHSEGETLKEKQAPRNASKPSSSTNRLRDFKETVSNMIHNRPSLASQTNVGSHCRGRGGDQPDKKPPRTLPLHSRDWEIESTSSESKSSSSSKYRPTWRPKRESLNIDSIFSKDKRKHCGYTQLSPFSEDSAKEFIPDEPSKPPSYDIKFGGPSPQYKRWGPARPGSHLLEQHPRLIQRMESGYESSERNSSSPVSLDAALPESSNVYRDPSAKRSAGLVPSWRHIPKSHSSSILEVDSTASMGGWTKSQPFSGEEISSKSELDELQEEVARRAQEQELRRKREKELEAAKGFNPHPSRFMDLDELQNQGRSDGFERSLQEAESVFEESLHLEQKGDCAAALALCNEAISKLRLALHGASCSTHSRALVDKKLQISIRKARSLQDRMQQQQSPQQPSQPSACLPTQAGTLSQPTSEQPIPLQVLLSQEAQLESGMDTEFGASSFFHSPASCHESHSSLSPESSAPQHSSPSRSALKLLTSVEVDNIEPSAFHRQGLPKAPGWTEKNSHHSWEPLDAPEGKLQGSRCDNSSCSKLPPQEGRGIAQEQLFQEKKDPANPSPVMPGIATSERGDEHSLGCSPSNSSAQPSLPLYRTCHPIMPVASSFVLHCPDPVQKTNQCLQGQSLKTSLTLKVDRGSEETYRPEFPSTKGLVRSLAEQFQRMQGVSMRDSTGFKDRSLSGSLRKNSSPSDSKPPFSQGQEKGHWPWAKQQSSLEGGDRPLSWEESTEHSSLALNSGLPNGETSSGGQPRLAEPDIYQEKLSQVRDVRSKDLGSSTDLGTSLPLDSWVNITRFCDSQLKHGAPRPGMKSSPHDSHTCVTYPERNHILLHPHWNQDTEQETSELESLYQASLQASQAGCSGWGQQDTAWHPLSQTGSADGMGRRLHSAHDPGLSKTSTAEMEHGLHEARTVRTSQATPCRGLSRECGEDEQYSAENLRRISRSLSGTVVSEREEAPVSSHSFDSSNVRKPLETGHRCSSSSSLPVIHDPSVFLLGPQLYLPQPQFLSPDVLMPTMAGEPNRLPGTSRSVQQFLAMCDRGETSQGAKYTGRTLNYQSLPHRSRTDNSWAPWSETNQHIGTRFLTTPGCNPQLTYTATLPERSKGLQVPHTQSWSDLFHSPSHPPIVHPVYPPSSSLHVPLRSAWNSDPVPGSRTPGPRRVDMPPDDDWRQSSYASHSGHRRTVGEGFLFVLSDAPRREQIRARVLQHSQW
Sequence of USP46 (P62068 whole entry): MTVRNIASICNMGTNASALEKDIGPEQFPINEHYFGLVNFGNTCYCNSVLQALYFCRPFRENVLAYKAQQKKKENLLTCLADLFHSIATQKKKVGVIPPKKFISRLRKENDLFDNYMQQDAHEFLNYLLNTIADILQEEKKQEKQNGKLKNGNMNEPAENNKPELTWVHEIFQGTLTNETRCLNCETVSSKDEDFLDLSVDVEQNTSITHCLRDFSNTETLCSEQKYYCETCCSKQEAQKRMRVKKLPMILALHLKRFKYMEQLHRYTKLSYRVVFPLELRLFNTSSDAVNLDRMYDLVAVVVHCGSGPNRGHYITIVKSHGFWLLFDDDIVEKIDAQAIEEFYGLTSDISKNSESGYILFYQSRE
Sequence of UniProt O00487 (O00487 whole entry): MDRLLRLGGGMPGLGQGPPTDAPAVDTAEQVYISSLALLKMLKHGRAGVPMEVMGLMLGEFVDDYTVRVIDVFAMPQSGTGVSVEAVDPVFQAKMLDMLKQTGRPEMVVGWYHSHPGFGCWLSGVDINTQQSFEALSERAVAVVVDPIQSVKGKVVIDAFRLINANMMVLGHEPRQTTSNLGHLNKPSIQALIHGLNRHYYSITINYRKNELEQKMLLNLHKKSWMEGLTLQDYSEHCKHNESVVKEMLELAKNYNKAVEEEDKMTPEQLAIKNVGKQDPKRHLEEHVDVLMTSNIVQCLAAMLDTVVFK
Sequence of USP9X (Q93008 whole entry): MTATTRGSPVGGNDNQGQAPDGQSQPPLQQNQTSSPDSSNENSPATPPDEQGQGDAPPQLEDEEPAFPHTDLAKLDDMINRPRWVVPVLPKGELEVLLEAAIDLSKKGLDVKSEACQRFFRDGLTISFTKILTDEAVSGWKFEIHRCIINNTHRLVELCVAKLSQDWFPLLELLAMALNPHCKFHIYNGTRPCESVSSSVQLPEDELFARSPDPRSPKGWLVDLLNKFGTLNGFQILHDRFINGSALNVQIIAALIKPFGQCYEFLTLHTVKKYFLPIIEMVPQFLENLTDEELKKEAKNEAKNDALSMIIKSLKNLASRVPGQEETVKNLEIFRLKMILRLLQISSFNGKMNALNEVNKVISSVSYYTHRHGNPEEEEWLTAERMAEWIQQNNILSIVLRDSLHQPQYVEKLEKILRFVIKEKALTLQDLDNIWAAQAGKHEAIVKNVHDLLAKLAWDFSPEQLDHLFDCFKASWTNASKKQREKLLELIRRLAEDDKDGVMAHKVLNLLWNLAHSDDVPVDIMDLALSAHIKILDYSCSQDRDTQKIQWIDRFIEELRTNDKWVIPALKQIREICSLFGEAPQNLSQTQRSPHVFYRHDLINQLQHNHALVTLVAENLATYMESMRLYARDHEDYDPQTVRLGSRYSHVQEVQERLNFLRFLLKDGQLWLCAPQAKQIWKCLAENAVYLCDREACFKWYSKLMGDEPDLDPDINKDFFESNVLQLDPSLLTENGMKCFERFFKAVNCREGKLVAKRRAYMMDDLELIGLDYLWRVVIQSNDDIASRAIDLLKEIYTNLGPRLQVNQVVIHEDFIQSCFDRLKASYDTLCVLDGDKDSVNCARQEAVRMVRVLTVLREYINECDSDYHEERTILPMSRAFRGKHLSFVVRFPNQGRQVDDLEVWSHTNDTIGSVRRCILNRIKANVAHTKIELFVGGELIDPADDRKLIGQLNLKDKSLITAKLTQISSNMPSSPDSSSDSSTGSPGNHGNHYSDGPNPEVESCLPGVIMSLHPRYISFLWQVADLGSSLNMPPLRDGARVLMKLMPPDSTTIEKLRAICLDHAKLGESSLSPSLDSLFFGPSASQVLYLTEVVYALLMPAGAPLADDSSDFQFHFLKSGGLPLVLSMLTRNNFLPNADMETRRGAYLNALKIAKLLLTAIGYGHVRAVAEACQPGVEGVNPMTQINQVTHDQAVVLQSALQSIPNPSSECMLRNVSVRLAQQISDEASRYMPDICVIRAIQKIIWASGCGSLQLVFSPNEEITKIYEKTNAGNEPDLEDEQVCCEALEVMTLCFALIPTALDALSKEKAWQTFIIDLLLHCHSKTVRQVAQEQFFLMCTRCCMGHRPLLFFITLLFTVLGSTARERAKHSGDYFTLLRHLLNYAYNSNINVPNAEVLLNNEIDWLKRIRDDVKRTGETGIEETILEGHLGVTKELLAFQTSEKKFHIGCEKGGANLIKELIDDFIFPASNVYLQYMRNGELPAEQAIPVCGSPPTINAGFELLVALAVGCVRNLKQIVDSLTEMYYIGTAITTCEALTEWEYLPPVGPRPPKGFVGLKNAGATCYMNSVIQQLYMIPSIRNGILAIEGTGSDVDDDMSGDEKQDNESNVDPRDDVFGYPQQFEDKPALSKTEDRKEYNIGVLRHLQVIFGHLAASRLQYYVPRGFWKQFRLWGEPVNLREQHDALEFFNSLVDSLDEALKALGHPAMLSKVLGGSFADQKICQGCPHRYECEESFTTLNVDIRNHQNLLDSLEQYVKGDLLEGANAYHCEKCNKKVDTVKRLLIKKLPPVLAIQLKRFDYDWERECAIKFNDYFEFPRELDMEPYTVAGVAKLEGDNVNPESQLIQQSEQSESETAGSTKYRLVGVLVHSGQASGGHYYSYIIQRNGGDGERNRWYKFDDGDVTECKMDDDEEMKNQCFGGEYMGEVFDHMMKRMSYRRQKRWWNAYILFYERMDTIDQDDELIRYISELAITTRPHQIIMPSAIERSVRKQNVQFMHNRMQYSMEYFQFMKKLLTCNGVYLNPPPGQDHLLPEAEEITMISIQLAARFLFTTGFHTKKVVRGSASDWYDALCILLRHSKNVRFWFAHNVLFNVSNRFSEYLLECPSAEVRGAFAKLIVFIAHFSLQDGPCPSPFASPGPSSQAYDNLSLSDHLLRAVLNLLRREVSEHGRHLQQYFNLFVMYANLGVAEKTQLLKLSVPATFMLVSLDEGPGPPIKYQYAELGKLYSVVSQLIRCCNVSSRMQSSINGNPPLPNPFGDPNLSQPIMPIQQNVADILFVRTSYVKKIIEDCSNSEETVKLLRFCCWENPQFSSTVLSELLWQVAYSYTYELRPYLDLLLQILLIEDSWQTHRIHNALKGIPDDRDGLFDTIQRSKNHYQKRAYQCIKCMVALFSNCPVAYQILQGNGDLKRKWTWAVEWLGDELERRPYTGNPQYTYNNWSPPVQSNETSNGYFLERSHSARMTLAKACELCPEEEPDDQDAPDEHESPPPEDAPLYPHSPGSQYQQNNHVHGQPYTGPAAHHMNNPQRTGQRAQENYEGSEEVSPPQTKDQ

O=C(CCl)N1CCC(C(O)c2ccc(F)cc2)CC1 (stereo not given)
inactive: USP42 0.365 | USP46 0.252 | USP47 -0.324 | USP48 0.00604 | USP5 0.131 | USP54 -0.000277 | USP7 -0.0695 | USP8 0.0961 | USP9X 0.23 | UniProt O00487 0.0841
